# Tested on: T1, PFTK1
# T1 construct: gene CDK14
# Conditions: concentration: 1 μM, replicates: in singlicate; n = 1
# 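Also: KINOMEscan kinase panel screen.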
row,SMILES,%Inh
1,Cc1cccc(-c2nc(Nc3ccc4ncsc4c3)c3ccccc3n2)n1 [GW867588],0%
2,CCc1nc(-c2cccc(C)c2)c(-c2ccnc(NCc3ccccc3)c2)s1,1%
3,COc1cc2ncn(-c3cc(OCc4sccc4Cl)c(C(N)=O)s3)c2cc1OC [GSK448459],12%
4,Cc1c2ccc(N(C)c3ccnc(Nc4cccc(S(N)(=O)=O)c4)n3)cc2nn1Cc1ccccc1.Cl.Cl [GW787226],27%
5,Nc1nc(-c2ccc3c(N)n[nH]c3c2)cc(N2CCCC2)n1 [GSK2227430],0%
6,COCCNC(=O)c1ccc(-c2cc(C(=O)NC3CC3)cc(F)c2C)cc1 [GW868318],18%
7,COc1ccc(Nc2nccc(N3CCC(NC(=O)Nc4cc(C)ccc4C)C3)n2)cc1 (stereo not shown) [GSK1379741],2%
8,COc1ccc(CNC(=O)NC2CCN(c3ccnc(Nc4ccc(OC)cc4)n3)C2)cc1 (stereo not shown) [GSK1379727],9%
9,COc1ccc(Nc2ncc(C#N)c(Nc3ccccc3C(N)=O)n2)cc1N1CCN(C)CC1.Cl [GSK1558669],99.4%
10,O=c1cc(N2CCOCC2)nc2n(Cc3cccc(C(F)(F)F)c3)ccn12 [GSK2297543],12%
11,NS(=O)(=O)c1cccc(-c2ccc3nccc(-c4cccc(S(N)(=O)=O)c4)c3c2)c1 [GW867253],0%
12,c1ccc(-c2cc(-c3c[nH]nc3-c3ccccn3)ccn2)cc1 [GW576604],39%
13,Cc1nnc(-c2ccc(C)c(-c3ccc(C(=O)Nc4ccc(NS(C)(=O)=O)cc4)cc3)c2)o1 [GW702865],14%
14,N#Cc1ccc(-c2cc(-c3c[nH]nc3-c3ccccn3)ccn2)cc1 [GW693028],19%
15,NS(=O)(=O)CCc1cccc(Nc2nccc(-c3c(-c4cccc(NC(=O)c5c(F)cccc5F)c4)nn4ccccc34)n2)c1 [GSK336735],26%
16,Cc1ccc(C(=O)NCC(N)=O)cc1-n1c(C)cc(OCc2ccc(F)cc2F)c(Br)c1=O,26%
17,O=C1Cc2cc(Nc3nc(NCc4cccc(S(=O)(=O)C(F)(F)F)c4)ncc3C(F)(F)F)ccc2N1,0%
18,O=c1cc(N2CCOCC2)nc2n(Cc3cccc4ccccc34)ccn12 [GSK2333389],0%

row,SMILES,%Inh
1,Fc1ccc(-c2ncn(CCCN3CCOCC3)c2-c2cccnc2)cc1 [SB-211743],0%
2,Cc1cccc(Cn2ccn3c(=O)cc(N4CCOCC4)nc23)c1 [GSK2297542],15%
3,COc1ccc(Nc2nccc(N3CCC(NC(=O)Nc4cccc(C(C)=O)c4)C3)n2)cc1 (stereo not shown) [GSK1379731],3%
4,Cc1ccc(NC(=O)c2ccnc(N3CCN(C)CC3)c2)cc1-c1ccc(C(=O)NCC2CC2)cc1 [GW775604],0%
5,O=C(c1ccc(-c2cc(-c3c[nH]nc3-c3ccccn3)ccn2)cc1)N1CCOCC1 [GW812171],20%
6,COC(=O)Nc1nc2cc(Oc3ccc(NC(=O)Nc4cc(F)ccc4F)cc3)ccc2[nH]1.Cl [GW701424],19%
7,c1ccc(-c2n[nH]cc2-c2ccnc3ccccc23)nc1 [GW271431],25%
8,CN1c2ccc(CNc3ccc(F)cc3)cc2-c2c(cnn2C)S1(=O)=O,0%
9,CC(C)(C)n1cnc2c(N)ncnc21 [SKF-97359],0%
10,Cc1nnc(-c2ccc3occ(-c4ccc(C(C)O)cc4)c3c2)o1 (stereo not shown),1%
11,Cc1nnc(-c2ccc3ncc(-c4ccc(S(C)=O)cc4)n3c2)o1 (stereo not shown),0%
12,Nc1nccc(-c2c(-c3ccc(F)cc3)ncn2C2CCN(CC(F)(F)F)CC2)n1 [SB-236560],0%
13,O=c1cc(N2CCOCC2)nc2n(Cc3cccc(Cl)c3Cl)c(C3CC3)nn12 [GSK2358994],0%
14,O=C(NCCCN1CCOCC1)c1cccc(Nc2nccc(Nc3ccc(Oc4ccccc4)cc3)n2)c1 [GW663929],43%
15,CSc1ccc(-c2cc3ncnc(SCC(=O)O)c3s2)cc1,3%
16,CN(C(=O)c1ccc(-c2cc(-c3c[nH]nc3-c3ccccn3)ccn2)cc1)C1CCOCC1 [GW810083],0%
17,CCc1ccnc(/C=C/c2n[nH]c3cc(Sc4ccccc4C(=O)NC)ccc23)c1,8%

# Tested on: PHKG1
# Conditions: concentration: 1 μM, replicates: in singlicate; n = 1
row,SMILES,%Inh
1,Cc1cccc(-c2nc(Nc3ccc4ncsc4c3)c3ccccc3n2)n1 [GW867588],0%
2,CCc1nc(-c2cccc(C)c2)c(-c2ccnc(NCc3ccccc3)c2)s1,0%
3,COc1cc2ncn(-c3cc(OCc4sccc4Cl)c(C(N)=O)s3)c2cc1OC [GSK448459],0%
4,Cc1c2ccc(N(C)c3ccnc(Nc4cccc(S(N)(=O)=O)c4)n3)cc2nn1Cc1ccccc1.Cl.Cl [GW787226],0%
5,Nc1nc(-c2ccc3c(N)n[nH]c3c2)cc(N2CCCC2)n1 [GSK2227430],0%
6,COCCNC(=O)c1ccc(-c2cc(C(=O)NC3CC3)cc(F)c2C)cc1 [GW868318],6%
7,COc1ccc(Nc2nccc(N3CCC(NC(=O)Nc4cc(C)ccc4C)C3)n2)cc1 (stereo not shown) [GSK1379741],0%
8,COc1ccc(CNC(=O)NC2CCN(c3ccnc(Nc4ccc(OC)cc4)n3)C2)cc1 (stereo not shown) [GSK1379727],0%
9,COc1ccc(Nc2ncc(C#N)c(Nc3ccccc3C(N)=O)n2)cc1N1CCN(C)CC1.Cl [GSK1558669],89%
10,O=c1cc(N2CCOCC2)nc2n(Cc3cccc(C(F)(F)F)c3)ccn12 [GSK2297543],0%
11,NS(=O)(=O)c1cccc(-c2ccc3nccc(-c4cccc(S(N)(=O)=O)c4)c3c2)c1 [GW867253],0%
12,c1ccc(-c2cc(-c3c[nH]nc3-c3ccccn3)ccn2)cc1 [GW576604],0%
13,Cc1nnc(-c2ccc(C)c(-c3ccc(C(=O)Nc4ccc(NS(C)(=O)=O)cc4)cc3)c2)o1 [GW702865],2%
14,N#Cc1ccc(-c2cc(-c3c[nH]nc3-c3ccccn3)ccn2)cc1 [GW693028],0%
15,NS(=O)(=O)CCc1cccc(Nc2nccc(-c3c(-c4cccc(NC(=O)c5c(F)cccc5F)c4)nn4ccccc34)n2)c1 [GSK336735],0%
16,Cc1ccc(C(=O)NCC(N)=O)cc1-n1c(C)cc(OCc2ccc(F)cc2F)c(Br)c1=O,9%
17,O=C1Cc2cc(Nc3nc(NCc4cccc(S(=O)(=O)C(F)(F)F)c4)ncc3C(F)(F)F)ccc2N1,3%
18,O=c1cc(N2CCOCC2)nc2n(Cc3cccc4ccccc34)ccn12 [GSK2333389],2%

row,SMILES,%Inh
1,Fc1ccc(-c2ncn(CCCN3CCOCC3)c2-c2cccnc2)cc1 [SB-211743],3%
2,Cc1cccc(Cn2ccn3c(=O)cc(N4CCOCC4)nc23)c1 [GSK2297542],1%
3,COc1ccc(Nc2nccc(N3CCC(NC(=O)Nc4cccc(C(C)=O)c4)C3)n2)cc1 (stereo not shown) [GSK1379731],0%
4,Cc1ccc(NC(=O)c2ccnc(N3CCN(C)CC3)c2)cc1-c1ccc(C(=O)NCC2CC2)cc1 [GW775604],0%
5,O=C(c1ccc(-c2cc(-c3c[nH]nc3-c3ccccn3)ccn2)cc1)N1CCOCC1 [GW812171],1%
6,COC(=O)Nc1nc2cc(Oc3ccc(NC(=O)Nc4cc(F)ccc4F)cc3)ccc2[nH]1.Cl [GW701424],0%
7,c1ccc(-c2n[nH]cc2-c2ccnc3ccccc23)nc1 [GW271431],0%
8,CN1c2ccc(CNc3ccc(F)cc3)cc2-c2c(cnn2C)S1(=O)=O,0%
9,CC(C)(C)n1cnc2c(N)ncnc21 [SKF-97359],14%
10,Cc1nnc(-c2ccc3occ(-c4ccc(C(C)O)cc4)c3c2)o1 (stereo not shown),9%
11,Cc1nnc(-c2ccc3ncc(-c4ccc(S(C)=O)cc4)n3c2)o1 (stereo not shown),20%
12,Nc1nccc(-c2c(-c3ccc(F)cc3)ncn2C2CCN(CC(F)(F)F)CC2)n1 [SB-236560],0%
13,O=c1cc(N2CCOCC2)nc2n(Cc3cccc(Cl)c3Cl)c(C3CC3)nn12 [GSK2358994],8%
14,O=C(NCCCN1CCOCC1)c1cccc(Nc2nccc(Nc3ccc(Oc4ccccc4)cc3)n2)c1 [GW663929],0%
15,CSc1ccc(-c2cc3ncnc(SCC(=O)O)c3s2)cc1,0%
16,CN(C(=O)c1ccc(-c2cc(-c3c[nH]nc3-c3ccccn3)ccn2)cc1)C1CCOCC1 [GW810083],1%
17,CCc1ccnc(/C=C/c2n[nH]c3cc(Sc4ccccc4C(=O)NC)ccc23)c1,17%

# Source: PMC5540273 (PLoS ONE, 2017)
